The nature of assay [1]: antimalarial activity against Dd2 strain (AID 2302;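 active means growth inhibition above 50% at the single 2 µM test dose, taken to imply half-maximal potency below 2 µM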;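 further: 0% = DMSO untreated growth and 100% = chloroquine plus artemisinin killed control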). As to conditions: P. falciparum Dd2 in RBCs, LDH growth readout, 72 h; at 2 µM; hits give high values.
The nature of assay [2]: HepG2 cytotoxicity, primary screen, cytotoxicity control for P. falciparum antimalarial project, cell-based, ATP luminescence (AID 2303;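 active means inhibition above 50%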;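 further: 0% = DMSO wells and 100% = digitonin-killed cells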). As to conditions: HepG2 viability, 24-48 h, at 10 µM, hits give high values.
In assay [3] the target is L-lactate dehydrogenase (Plasmodium falciparum (isolate CDC / Honduras)) (UniProt Q27743). Kind of assay: PfLDH activity inhibition – cell lysate, 3D7 strain, counter-screen for P. falciparum growth inhibition project (AID 2304).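 Further: 0% = vehicle and 100% = reference inhibitor.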 Particulars: P. falciparum 3D7 crude extract, LDH APAD/NBT absorbance; at 2 µM; hits give high values.
L-lactate dehydrogenase (Plasmodium falciparum (isolate CDC / Honduras)), sequence (Q27743 whole entry, looked up): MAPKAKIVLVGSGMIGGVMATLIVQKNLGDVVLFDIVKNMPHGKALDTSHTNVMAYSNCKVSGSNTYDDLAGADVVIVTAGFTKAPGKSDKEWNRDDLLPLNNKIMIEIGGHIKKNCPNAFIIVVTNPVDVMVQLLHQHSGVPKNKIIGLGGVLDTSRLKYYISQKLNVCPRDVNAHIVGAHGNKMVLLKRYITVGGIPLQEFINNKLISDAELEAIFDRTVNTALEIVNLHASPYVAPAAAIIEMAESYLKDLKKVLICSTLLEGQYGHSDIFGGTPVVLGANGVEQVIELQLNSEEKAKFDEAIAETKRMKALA
A short description of assay [4]: inhibition of 3D7 malaria parasite growth – strain 3D7 (AID 2306).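 Further: 0% = DMSO wells and 100% = chloroquine plus artemisinin control wells.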 As to conditions: P. falciparum 3D7 erythrocytic growth, LDH absorbance, 72 h; at 2 µM; hits give high values.
The target of assay [5] is Calcium-dependent protein kinase 1 (Plasmodium falciparum (isolate 3D7)) (UniProt P62344). Kind of assay: PfCDPK1 kinase inhibitors, biochemical, TCAMS library (AID 1159585; cut-off not given, nearly all actives have IC50 up to about 0.98 µM;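 further: inhibitors leave more ATP so luminescence rises with inhibition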). Particulars: recombinant PfCDPK1, Kinase-Glo ATP depletion luminescence.
Calcium-dependent protein kinase 1 (Plasmodium falciparum (isolate 3D7)), sequence (P62344 whole entry, looked up): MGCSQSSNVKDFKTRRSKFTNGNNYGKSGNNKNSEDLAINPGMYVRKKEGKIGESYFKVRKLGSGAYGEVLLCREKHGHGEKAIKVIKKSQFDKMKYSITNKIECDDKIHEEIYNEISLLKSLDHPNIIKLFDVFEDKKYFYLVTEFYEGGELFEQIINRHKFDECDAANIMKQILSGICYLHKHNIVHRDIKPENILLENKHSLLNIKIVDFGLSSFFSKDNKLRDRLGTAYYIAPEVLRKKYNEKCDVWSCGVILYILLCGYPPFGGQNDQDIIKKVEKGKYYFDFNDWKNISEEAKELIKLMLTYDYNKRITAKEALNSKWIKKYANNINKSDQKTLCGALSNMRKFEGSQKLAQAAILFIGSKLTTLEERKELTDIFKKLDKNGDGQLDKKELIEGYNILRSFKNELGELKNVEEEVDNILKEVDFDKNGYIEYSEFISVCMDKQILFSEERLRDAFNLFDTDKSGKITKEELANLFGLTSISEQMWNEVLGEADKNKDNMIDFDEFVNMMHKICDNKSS
Assay [6] deals with Plasmodium falciparum protein kinase 6 (PK6, PF3D7_1337100) (UniProt Q8IDW1). Kind of assay: PfPK6 kinase inhibitors, biochemical, TCAMS library (AID 1159586). As to conditions: recombinant PfPK6, Kinase-Glo ATP depletion luminescence.
Plasmodium falciparum protein kinase 6 (PK6, PF3D7_1337100), sequence (Q8IDW1 1-305): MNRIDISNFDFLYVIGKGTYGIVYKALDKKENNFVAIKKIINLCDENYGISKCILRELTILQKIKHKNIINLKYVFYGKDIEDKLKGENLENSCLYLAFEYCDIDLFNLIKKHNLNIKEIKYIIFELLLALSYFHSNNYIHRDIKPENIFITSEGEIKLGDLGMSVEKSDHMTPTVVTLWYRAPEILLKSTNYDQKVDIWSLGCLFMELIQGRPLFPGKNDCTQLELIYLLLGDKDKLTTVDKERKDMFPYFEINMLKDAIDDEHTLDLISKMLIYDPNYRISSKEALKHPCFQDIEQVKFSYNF
Assay [7] deals with Protein kinase 7 (PK7), Plasmodium falciparum 3D7 (PF3D7_0213400) (UniProt Q7YTF7). The assay can be described thus: inhibition of Plasmodium PK7 catalytic activity – biochemical, TCAMS antimalarial set, Kinase-Glo luminescence (AID 1159587). As to conditions: recombinant PfPK7, Kinase-Glo ATP depletion luminescence.
Protein kinase 7 (PK7), Plasmodium falciparum 3D7 (PF3D7_0213400), sequence (Q7YTF7 1-343): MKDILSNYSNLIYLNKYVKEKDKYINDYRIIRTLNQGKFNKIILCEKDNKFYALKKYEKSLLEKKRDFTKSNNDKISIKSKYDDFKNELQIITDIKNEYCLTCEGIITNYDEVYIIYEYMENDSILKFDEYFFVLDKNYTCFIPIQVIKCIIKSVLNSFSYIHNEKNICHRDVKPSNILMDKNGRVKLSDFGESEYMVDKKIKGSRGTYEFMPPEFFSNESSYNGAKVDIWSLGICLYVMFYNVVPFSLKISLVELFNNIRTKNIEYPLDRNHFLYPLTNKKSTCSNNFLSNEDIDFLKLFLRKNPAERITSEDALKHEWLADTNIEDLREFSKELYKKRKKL
Assay [8] has as its target Calcium-dependent protein kinase 4 (Plasmodium falciparum (isolate 3D7)) (UniProt Q8IBS5). Kind of assay: PfCDPK4 kinase inhibitors, biochemical, TCAMS library (AID 1159588; cut-off not given, nearly all actives have IC50 up to about 0.91 µM). As to conditions: recombinant PfCDPK4, Kinase-Glo ATP depletion luminescence.

SMILES strings stand for the structures. Values without a mark were called inactive. For some of these results: Results with a measured potency or affinity are listed apart. Active and inactive are the calls of the source. Unless noted, how the calls were made is not given here.

Calcium-dependent protein kinase 4 (Plasmodium falciparum (isolate 3D7)), sequence (Q8IBS5 whole entry, looked up): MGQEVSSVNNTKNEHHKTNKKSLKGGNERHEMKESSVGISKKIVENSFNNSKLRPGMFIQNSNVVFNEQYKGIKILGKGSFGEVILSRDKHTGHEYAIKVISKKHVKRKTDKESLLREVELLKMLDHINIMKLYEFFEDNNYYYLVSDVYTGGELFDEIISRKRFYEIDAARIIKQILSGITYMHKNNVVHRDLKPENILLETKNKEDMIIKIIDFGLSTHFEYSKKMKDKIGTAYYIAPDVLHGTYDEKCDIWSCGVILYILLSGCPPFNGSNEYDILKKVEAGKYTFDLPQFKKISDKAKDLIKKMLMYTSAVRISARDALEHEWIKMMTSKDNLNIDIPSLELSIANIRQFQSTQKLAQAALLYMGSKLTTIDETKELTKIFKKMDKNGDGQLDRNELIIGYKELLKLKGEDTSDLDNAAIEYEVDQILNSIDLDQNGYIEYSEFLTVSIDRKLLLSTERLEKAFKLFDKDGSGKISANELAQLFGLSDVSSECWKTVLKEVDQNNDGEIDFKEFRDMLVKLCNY

As to `O=C(NC(CCCN1CCC2(CC1)OCc1ccccc12)c1ccc(Cl)c(Cl)c1)c1cc(C(F)(F)F)cc(C(F)(F)F)c1` (stereo not given), the figures for the growth inhibition in assay [1] and in assay [4] were 99% (active) and 100% (active), respectively. Moreover, the inhibition was 55% (active) in assay [2] and 5% in assay [3]. For the same molecule, the outcome in assay [5], in assay [6], in assay [7] and in assay [8] was inactive.
As for `COc1ccc(C(=O)N[C@@H](CC(C)C)C(=O)NC2CC[C@@H](C)N(C(=O)Nc3ccc(Cl)cc3)CC2=O)cc1OCCN1CCOCC1` (stereo not given in full), the growth inhibition in assay [1] was 91% (active); in assay [4], 96% (active). Moreover, the inhibition in assay [2] and in assay [3] was 5% throughout. Moreover, the result in assay [5], in assay [6], in assay [7] and in assay [8] was inactive.
For `OCCN1CCN(c2nc(Nc3cccc(F)c3)c3cnn(-c4ccccc4)c3n2)CC1`, the growth inhibition in assay [1] is 76% (active); in assay [4], 100% (active). Also, the inhibition in assay [2] is 89% (active); in assay [3], -2%. Further, the result in assay [5], in assay [6], in assay [7] and in assay [8] was inactive.
Take `COc1ccc2nc(C)cc(NN=Cc3ccccc3)c2c1`: the growth inhibition in assay [1] was 6%; in assay [4] it was 80% (active). For the same molecule, the inhibition was 4% in assay [2] and 0% in assay [3]. Moreover, the result in assay [5], in assay [6], in assay [7] and in assay [8] was inactive.
Take `C/C(=C\C(=O)NC1CC1)c1ccccc1OCc1ccccc1`: the growth inhibition in assay [1] is 1%; in assay [4], 90% (active). Moreover, the results for the inhibition in assay [2] and in assay [3] were 3% and -1%, respectively. Besides, the outcome in assay [5], in assay [6], in assay [7] and in assay [8] was inactive.
On to `CCCCCCCc1[nH]c2ccccc2c(=O)c1C`, for which the growth inhibition in assay [1] is 96% (active); in assay [4] it was 97% (active). Further, the inhibition in assay [2] was 48%; in assay [3] it was 2%. Also, the result in assay [5], in assay [6], in assay [7] and in assay [8] was inactive.
As to `COc1ccc(Cn2c(Nc3cccc(C(F)(F)F)c3)nc3cc(C(=O)NC4CC4)cnc32)cc1Cl`, the values for the growth inhibition in assay [1] and in assay [4] were 96% (active) and 94% (active), respectively. For the same molecule, the inhibition is -2% in assay [2] and -3% in assay [3]. Besides, the result in assay [5], in assay [6], in assay [7] and in assay [8] was inactive.
Take `CCOC(=O)C1=C(C)NC2=C(C(=O)C(C(=O)OC)C(C)C2)C1c1cc(Br)c(OCC)c(OC)c1` (stereo not given): the growth inhibition in assay [1] was 99% (active); in assay [4] it was 101% (active). Also, the inhibition in assay [2] is 8%; in assay [3], 0%. In addition, the result in assay [5], in assay [6], in assay [7] and in assay [8] was inactive.
For `CS(=O)(=O)Nc1cccc(-c2cnc3[nH]cc(-c4ccc(CCC(=O)O)cc4)c3c2)c1`, the growth inhibition in assay [1] is 78% (active); in assay [4], 98% (active). Moreover, the inhibition is 7% in assay [2] and 2% in assay [3]. Further, the result in assay [5], in assay [6], in assay [7] and in assay [8] was inactive.
In the case of `CCOc1cc(C(C)C)ccc1N1CCN(CCCCNC(=O)c2ccc(NC(=O)c3ccc(Cl)cc3)cc2)CC1`, the growth inhibition in assay [1] is 97% (active); in assay [4], 101% (active). Further, the figures for the inhibition in assay [2] and in assay [3] were 28% and 4%, respectively. The result in assay [5], in assay [6], in assay [7] and in assay [8] was inactive.
As to `O=C(Cn1cc(C(F)(F)F)cc(Cl)c1=O)N1CCN(S(=O)(=O)c2ccc(Cl)cc2)CC1`, the growth inhibition in assay [1] was 69% (active); in assay [4], 99% (active). Further, the inhibition in assay [2] was 14%; in assay [3] it was 0%. Moreover, the result in assay [5], in assay [6], in assay [7] and in assay [8] was inactive.
Take `O=C(/C=C/c1cccc(Br)c1)NCCCCCN1CCC(c2c[nH]c3ccccc23)CC1`: the results for the growth inhibition in assay [1] and in assay [4] were 15% and 100% (active), respectively. The inhibition in assay [2] was 38%; in assay [3], 0%. The result in assay [5], in assay [6], in assay [7] and in assay [8] was inactive.
Take `COc1cc(NC(=O)NC(CCN2CCC3(CCc4ccccc43)CC2)c2ccc(Cl)c(Cl)c2)cc(OC)c1OC` (stereo not given): the growth inhibition is 66% (active) in assay [1] and 90% (active) in assay [4]. In addition, the inhibition in assay [2] is 66% (active); in assay [3] it was 6%. Besides, the result in assay [5], in assay [6], in assay [7] and in assay [8] was inactive.
For the molecule `COc1ccc(-c2cccc(NC(=O)c3cccc(Cl)c3)c2)cc1CN1CCCC1`, the results for the growth inhibition in assay [1] and in assay [4] were 66% (active) and 99% (active), respectively. The inhibition in assay [2] is 45%; in assay [3], 1%. The result in assay [5], in assay [6], in assay [7] and in assay [8] was inactive.
In the case of `NC(Cc1ccc(Cl)cc1)=NCCN1CCCCCC1`, the growth inhibition in assay [1] is 94% (active); in assay [4], 93% (active). Besides, the inhibition in assay [2] was -8%; in assay [3], -2%. Also, the outcome in assay [5], in assay [6], in assay [7] and in assay [8] was inactive.
Regarding `O=C(c1ccc(Cl)cc1)C1CCCN(C2CCN(CCc3ccccc3)CC2)C1` (stereo not given), the growth inhibition in assay [1] was 51% (active); in assay [4], 96% (active). The values for the inhibition in assay [2] and in assay [3] were 37% and 1%, respectively. The outcome in assay [5], in assay [6], in assay [7] and in assay [8] was inactive.
Consider `Cc1cccc(C)c1CNc1ccnc2cc(C#N)ccc12`, for which the growth inhibition in assay [1] is 99% (active); in assay [4], 100% (active). In addition, the inhibition was 20% in assay [2] and -1% in assay [3]. For the same molecule, the outcome in assay [5], in assay [6], in assay [7] and in assay [8] was inactive.
In the case of `CCCC(C)n1ccc2c3c(N)nc(N)nc3ccc21` (stereo not given), the figures for the growth inhibition in assay [1] and in assay [4] were 91% (active) and 94% (active), respectively. Besides, the figures for the inhibition in assay [2] and in assay [3] were 70% (active) and -2%, respectively. For the same molecule, the outcome in assay [5], in assay [6], in assay [7] and in assay [8] was inactive.
Take `Cc1cnc(C(=O)Nc2ccc(-c3cccc(-c4nc5ccccc5[nH]4)c3)cc2)cn1`: the growth inhibition in assay [1] is 8%; in assay [4] it was 93% (active). Besides, the inhibition in assay [2] was 77% (active); in assay [3], -3%. Besides, the outcome in assay [5], in assay [6], in assay [7] and in assay [8] was inactive.
As to `CCOc1cc2ncnc(Nc3cc(Cl)c(Cl)c(Cl)c3)c2cc1OCC`, the growth inhibition in assay [1] is 98% (active); in assay [4], 102% (active). The inhibition is 11% in assay [2] and -3% in assay [3]. In addition, the result in assay [5], in assay [6], in assay [7] and in assay [8] was inactive.

Values taken from PubChem BioAssay.
